# CIT2 TOR yeast: modulators of CIT2-GFP expression in yeast, primary screen, S. cerevisiae, GFP fusion, multiplex flow cytometry, MLPCN library; S. cerevisiae CIT2-GFP strain, 3 h; 100 means same as DMSO wells; GFP response vs DMSO, % at 10 µM; hit rate 0.065% among 320,000;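 active = GFP response relative to DMSO above a set limit, near the screen mean plus 3 SD, cut at about 150% in these data; inconclusive = Fewer than 70 cells measured for a yeast strain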;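 also: ratio of well median GFP fluorescence to mean of DMSO wells on the plate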
# VLA-4 inh: inhibition in human VLA-4 binding assay, primary screen, VLA-4 allosteric modulator project, MLPCN library, flow cytometry, VLA-4 expressing cells. hit rate 0.2% among 330,000. inhibition, % (about 7 µM as worked out from the volumes in the protocol). Integrin alpha-4 (Homo sapiens), P13612. ligand binding flow cytometry. AID 2557, 2010; in the data active = inhibition above about 50%
# Target sequence (P13612 whole entry, looked up): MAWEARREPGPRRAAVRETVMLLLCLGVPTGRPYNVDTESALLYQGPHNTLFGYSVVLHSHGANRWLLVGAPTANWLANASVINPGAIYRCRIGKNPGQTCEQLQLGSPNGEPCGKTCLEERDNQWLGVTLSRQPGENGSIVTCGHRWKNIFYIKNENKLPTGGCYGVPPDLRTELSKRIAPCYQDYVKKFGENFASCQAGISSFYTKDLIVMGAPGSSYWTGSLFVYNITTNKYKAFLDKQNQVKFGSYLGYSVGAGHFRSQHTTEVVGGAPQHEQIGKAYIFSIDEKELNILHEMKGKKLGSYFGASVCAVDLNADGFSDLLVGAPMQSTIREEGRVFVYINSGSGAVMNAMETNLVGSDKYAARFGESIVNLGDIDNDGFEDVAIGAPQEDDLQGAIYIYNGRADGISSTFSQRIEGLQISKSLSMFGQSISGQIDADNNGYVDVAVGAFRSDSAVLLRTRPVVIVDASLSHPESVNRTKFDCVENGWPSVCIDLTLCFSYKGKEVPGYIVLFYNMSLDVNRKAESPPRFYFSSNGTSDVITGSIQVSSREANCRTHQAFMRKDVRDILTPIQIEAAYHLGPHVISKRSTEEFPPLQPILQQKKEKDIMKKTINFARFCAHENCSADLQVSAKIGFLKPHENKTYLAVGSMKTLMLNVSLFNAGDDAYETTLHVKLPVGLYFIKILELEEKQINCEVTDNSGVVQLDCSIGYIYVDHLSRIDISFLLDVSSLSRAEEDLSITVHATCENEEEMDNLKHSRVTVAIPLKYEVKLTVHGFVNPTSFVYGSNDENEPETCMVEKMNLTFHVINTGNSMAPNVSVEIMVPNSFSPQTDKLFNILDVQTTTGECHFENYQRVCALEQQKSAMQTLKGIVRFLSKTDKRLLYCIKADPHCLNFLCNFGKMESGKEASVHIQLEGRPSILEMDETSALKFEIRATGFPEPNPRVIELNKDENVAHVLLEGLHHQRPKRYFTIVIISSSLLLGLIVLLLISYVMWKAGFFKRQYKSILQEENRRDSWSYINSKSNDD
# AGP1 TOR yeast: modulators of AGP1-GFP expression in yeast TOR pathway, primary screen, cell-based, multiplex flow cytometry, S. cerevisiae, MLPCN library. 3 h; GFP as percent of DMSO wells. GFP response vs DMSO, % at 10 µM. hit rate 0.02% among 320,000;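 active = GFP response relative to DMSO above a set limit, near screen average plus 3 SD, cut at about 150% in these data; inconclusive = fewer than 70 cells counted for the yeast strain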;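 also: median GFP channel fluorescence of the gated AGP1 strain per well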
# LAP4 TOR yeast: modulators of LAP4-GFP expression in yeast, primary screen, S. cerevisiae, multiplex flow cytometry, MLPCN library; 3 h; median GFP as percent of DMSO wells; GFP response vs DMSO, % at 10 µM; hit rate 0.34% among 320,000;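 active = GFP response vs DMSO above a set limit, about the screen mean plus 3 SD, cut at about 150% in these data; inconclusive = under 70 cell events counted for the yeast strain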
# MEP2-GFP yeast: modulators of MEP2-GFP levels in yeast, primary screen, S. cerevisiae, multiplex flow cytometry, MLPCN library | GFP response vs DMSO, % at 10 µM | S. cerevisiae MEP2-GFP strain, 3 h; 100% = DMSO control level | hit rate 0.51% among 330,000;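 active = GFP response versus DMSO above a set limit, roughly screen mean plus 3 SD, cut at about 180% in these data; inconclusive = fewer than 70 cells counted for a yeast strain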;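 also: median GFP fluorescence of the barcode-gated MEP2-GFP cells per well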
# RPL19A-GFP yeast: RPL19A-GFP expression modulators in yeast, primary screen, cell-based, S. cerevisiae, multiplex flow cytometry, MLPCN | hit rate 0.3% among 330,000 | percent response vs DMSO, % at 10 µM | AID 2025, 2009 | S. cerevisiae RPL19A-GFP strain, 3 h; stronger effect = lower value;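 active = percent response vs DMSO below 50%; inconclusive = fewer than 70 events counted for the yeast strain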;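 also: median channel GFP fluorescence of the barcoded RPL19A-GFP strain; lower means less RPL19A-GFP as with rapamycin TOR inhibition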
# Hits are given with their value; n = inactive; u = inconclusive; x = no result shown; [ ] = remark or other dose. Most compounds without a hit are left out; they make up all but 1.1% or so of the library.
SMILES,CIT2 TOR yeast,VLA-4 inh,AGP1 TOR yeast,LAP4 TOR yeast,MEP2-GFP yeast,RPL19A-GFP yeast
O=S(=O)(NCC(c1cccnc1)N1CCOCC1)c1ccccc1 (centres undefined),n,n,n,n,n,n
c1ccc2c(NCC3CCCO3)nc(N3CCOCC3)nc2c1 (centres undefined),u,n,u,n,237.3[may fluoresce violet],21.7[may fluoresce violet]
CCOc1cc2[nH]c(=O)n(CCCCCC(=O)NCc3ccco3)c(=O)c2cc1OCC,u,n,n,n,189.6[may fluoresce violet],n
COC(=O)Cn1c(=O)c2c(nc(Br)n2Cc2ccccc2Cl)n(C)c1=O,u,n,n,n,265.3[may fluoresce violet],36.2[may fluoresce violet]
CC1CCCCC1NC(=O)CN(C)S(=O)(=O)c1cccc2cccnc12 (centres undefined),n,n,n,n,n,n
Cn1c(SCC(=O)NC2(C#N)CCCCC2)nnc1-c1cccnc1,n,n,n,n,n,n
O=C(NCC(c1cccnc1)N1CCOCC1)Nc1ccccc1 (centres undefined),u,n,u,n,189[may fluoresce violet],23[may fluoresce violet]
O=C1/C(=C\c2cccs2)SC(=S)N1C1CCS(=O)(=O)C1 (centres undefined),u,n,u,u,u,13[may fluoresce violet]
N#Cc1c(N)c(C(=O)c2ccc(Cl)cc2)n2c1CCC2,u,n,u,n,248.4[may fluoresce violet],x
C#CCOCCOCCOCCNc1nc(N2CCN(C(=O)CCCCCCCCCCNC(=O)[C@@H](CCC(=O)O)n3cc(CCCCCN)nn3)CC2)nc(N2CCN(C(=O)CCCCCCCCCCNC(=O)[C@H](CO)n3cc(CCCCCN)nn3)CC2)n1,n,n,n,n,n,n
COc1cc(C2CC(c3cccnc3)=NN2c2ccc(F)cc2)cc(OC)c1OC (centres undefined),158.7,n,n,n,n,n
CC(=O)c1cccc(NC(=O)CSc2nc(C3CC3)nc3ccccc23)c1,u,n,u,n,n,32.1[may fluoresce violet]
C/C(CCC12CC3CC(CC(C3)C1)C2)=N\NC(N)=S,n,n,n,183.9,n,n
Nc1c(C(=O)O)sc2nc3c(cc12)CCCC3,n,n,n,n,n,n
Cc1cc(C)c(C(=O)COC(=O)c2ccc([N+](=O)[O-])o2)cc1C,n,n,n,224.7,n,n
Cc1cccc(C)c1NC(=O)C1(N(Cc2ccco2)C(=O)c2ccccn2)CCCC1,u,n,x,n,277[may fluoresce violet],n
O=C(COC(=O)CN1C(=O)c2ccccc2C1=O)NC1CCCCC1,n,n,n,n,n,n
O=C(COC(=O)Cc1ccc(S(=O)(=O)N2CCOCC2)s1)Nc1ccccc1,n,n,n,n,n,n
CCN(CC)N=Nc1[nH]nc2nc(C)cc(C)c12,157,n,n,n,n,n
CC(C#N)(NC(=O)CN1CCN(S(=O)(=O)c2ccccc2Cl)CC1)C1CC1 (centres undefined),n,n,n,n,n,n
CCC(C)Nc1nc(N)c([N+](=O)[O-])c(Nc2cc(OC)ccc2OC)n1 (centres undefined),x,n,x,x,265.3[may fluoresce violet],n
Cc1nn(-c2ccc(F)cc2)c(Cl)c1C(=O)N(C)CC(=O)Nc1cccc(F)c1,n,n,n,n,n,n
O=S(=O)(Nc1ccc(Br)cc1)c1cccc2nonc12,n,n,n,152.3,n,n
Cc1ccc(NC(=O)CCS(=O)(=O)c2ccccc2)cc1S(=O)(=O)N1CCOCC1,n,n,n,n,n,n
COc1ccccc1C1C2=C(CCCC2=O)N(CC(=O)O)C2=C1C(=O)CCC2,u,n,u,n,257.0[may fluoresce violet],13.9[may fluoresce violet]
Cc1ccc(S(=O)(=O)CCC(=O)c2ccc(F)cc2)cc1,164,n,n,n,n,n
O=C(COC(=O)c1cc(=O)[nH]c(=O)[nH]1)Nc1ccccc1F,n,n,n,n,n,n
COc1cc(/C=C2\S/C(=N/S(=O)(=O)Cc3ccccc3)NC2=O)c([N+](=O)[O-])cc1OC,n,n,n,n,n,n
Cc1ccc(C)c(OCc2cc(C(=O)NC(C)c3cnn(C)c3)no2)c1 (centres undefined),u,n,u,n,n,25.4[may fluoresce violet]
Cc1ccc(Nc2nc(NCc3ccco3)c3ccccc3n2)cc1,n,n,n,n,n,n

# Screening results (PubChem BioAssay)
